# Compounds with a hit are over-represented: about 2.4% of the library has one in this group of screens.
# FLuc inh: inhibitors of firefly luciferase; purified firefly luciferase, luminescence, 8 min; Potency, µM (top dose mostly 57.1 µM), for inactives: top-dose activity change, negative = inhibition, usual class: inhibitors; 72,000 tested, 2.2% active; note: % is set by controls: 0 for no effect and ±100 for the full control effect; nearly all actives have a fitted effect of over 40% in size
# Target sequence (P08659 whole entry, looked up): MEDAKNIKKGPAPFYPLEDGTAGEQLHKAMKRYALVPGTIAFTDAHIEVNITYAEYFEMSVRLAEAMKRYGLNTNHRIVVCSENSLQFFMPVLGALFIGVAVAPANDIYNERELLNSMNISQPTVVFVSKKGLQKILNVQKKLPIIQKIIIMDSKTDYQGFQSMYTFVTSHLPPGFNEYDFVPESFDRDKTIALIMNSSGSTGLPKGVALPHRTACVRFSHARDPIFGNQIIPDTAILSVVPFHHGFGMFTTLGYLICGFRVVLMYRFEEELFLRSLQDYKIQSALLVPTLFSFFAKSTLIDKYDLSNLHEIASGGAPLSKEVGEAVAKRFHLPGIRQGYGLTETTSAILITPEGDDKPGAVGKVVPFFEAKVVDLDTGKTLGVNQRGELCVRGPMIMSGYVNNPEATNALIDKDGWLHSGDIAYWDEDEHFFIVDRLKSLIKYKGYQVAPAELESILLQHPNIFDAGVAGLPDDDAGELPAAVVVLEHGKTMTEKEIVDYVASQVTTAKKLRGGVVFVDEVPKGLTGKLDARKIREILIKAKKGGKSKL
#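 Substrate buffer containing 10 uM ATP (pH 7.2 imidazole, Mg2+, KCl, detergent, BSA) is dispensed, compound pinned in, then luciferase/luciferin detector mix added. After 8 min at ambient temperature, light output is measured.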
# p53ts 32C kill: cytotoxicity in p53ts cells at permissive temperature; H1299-p53A138V at 32C, ATP luminescence viability, 24 h; Potency, µM (highest dose often 46.1 µM), without a hit: at the highest dose activity change, negative = cytotoxicity, most hits filed as cytotoxic; 130,000 tested, 0.93% active; AID 924;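 note: 0% = DMSO and -100% = full killing by reference compound; nearly all actives have a fitted effect of over 55% in size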
#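 ATP-content luminescence (ATPlite) read-out after 24 h compound exposure at 32C in H1299-p53A138V cells (600/well). Tested up to 46 uM. Normalized to DMSO (0%) and 100 uM tamoxifen (100% killing); Hill-fit AC50.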
# p53ts 39C tox: cytotoxicity in p53ts cells at nonpermissive temperature. AID 902. H1299-p53A138V viability at 39C, ATP luminescence, 24 h. 130,000 tested, 1.5% active. Potency, µM (titrated, usually from 46.1 µM), for the others: top-dose activity change, negative = cell killing, hits mostly cytotoxic; note: % is set by controls: 0 for no effect and ±100 for the full control effect; nearly all actives have a fitted effect of over 55% in size
# Peg3 imprint: inducers of genomic imprint erasure in mouse ES cells. Potency, µM (series often up to 60.7 µM), for the others: top-dose activity change, positive = activation, hits mostly activators. mouse ES Peg3-LacZ reporter, beta-gal luminescence, 40 h. 110,000 tested, 0.02% active
#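 Readout: BetaGlo luminescence (5 min, room temp) for LacZ from the normally silent maternal Peg3 allele in female Peg3LacZ-Neo ES cells. Cells 300/well, 40 h, 37C, 5% CO2. Data normalized per plate to negative controls.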
# IkB signaling: inhibitors of IkB signaling in ABC-DLBCL cells | ABC-DLBCL IkBa-CBG/CBR dual luciferase ratio, 4 h; response scale: scaled: untreated 0%, proteasome inhibitor 100% | Potency, µM (series often up to 57.1 µM), inactives show at the highest dose IkBa stabilization activation | 110,000 tested, 0.04% active; active = well fitted curve in the direction sought with a large enough effect in the signal ratio, not every such curve was filed as active; inconclusive = small, poorly fitted or top-dose-only effect, or a change in a side signal; the % refers to the signal ratio;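 note: the direction sought is a rising ratio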
#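 In this assay, an IκBα–CBG68 fusion accumulates when IKK-driven degradation is blocked; native CBR normalizes for cell number. OCI-Ly3 cells were treated 4 h with compound and doxycycline, then green and red light read after Chroma-Glo addition.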
# Active calls of the source: *; ? = inconclusive; · = not tested or not shown; ! = repeats disagree; [ ] = another dose, or the depositor's remark. Unless noted, calls come from the whole dose curve; as a rule, active = well fitted curve in the direction sought with a large enough effect; inconclusive = small, poorly fitted or top-dose-only effect, or another doubt; inactive = no such curve, though single readings can be large; an effect the other way counts as inactive or inconclusive. Potency is the fitted concentration of half-maximal effect.
SMILES,FLuc inh,p53ts 32C kill,p53ts 39C tox,Peg3 imprint,IkB signaling
COCC(C)Nc1ncnc2c1cnn2-c1ccc(Cl)cc1 (stereo not given),7.9µM*,·,·,·,·
CCNC(=O)[C@@H]1O[C@@H](n2cnc3c(NCc4ccccc4)ncnc32)[C@@H](O)[C@H]1O,0%,·,·,·,?
C[C@H]1[C@H](C)CC[C@@]2(C(=O)O)CC[C@]3(C)C(=CC[C@@H]4[C@@]5(C)CC[C@H](O)C(C)(C)[C@@H]5CC[C@@]43C)[C@@H]12,0%[11.4 µM],·,·,·,0%[11.4 µM]
O=C(O)c1cccc(COCC(F)(F)C(F)F)c1,0%,-2%,-8%,-23%,-1%
CCn1c(/N=C/c2c[nH]c3ccccc23)nc2ccccc21,4µM*,-6%,-1%,-10%,17%
O=C1C(Cl)=C(Nc2ccc(S(=O)(=O)Nc3ccccn3)cc2)C(=O)c2ccccc21,2%[11.4 µM],-1%[9.22 µM],2%[9.22 µM],-35%[10.9 µM],6.3µM*
O=C(CN1CCN(c2ccccn2)CC1)Nc1ccc2ccccc2c1,40µM*,-15%,-10%,-11%,?
CCCS(=O)(=O)c1ncc(Cl)c(C(=O)N(Cc2ccccc2)Cc2ccco2)n1,·,?,3.2µM*,-38%[10.9 µM],?
CC(=O)c1ccc(NC(=O)c2noc3c2CCCCC3)cc1,?,-17%,-10%,-16%,1%
C/C(=N\O)c1ccc2c3c([nH]c2c1)CCCC3,16µM*,-21%,-16%,-19%,7%
COC(=O)c1c(-c2ccc(F)cc2)csc1NC(=O)c1ccco1,13µM*,-6%,-10%,-10%,-2%
CCn1c(SCC(=O)O)nnc1-c1cc2c(C)nn(-c3ccccc3)c2s1,25µM*,-27%,?,18%,?
CC(C)CCn1c(=O)c2sccc2n2c(CCCC(=O)Nc3ccc(F)c(Cl)c3)nnc12,·,-12%,-6%,-11%[10.9 µM],1%
CC(C)c1ccc2c(c1)CC[C@@H]1[C@@](C)(CN)CCC[C@]21C,·,1%,-11%,-6%,·
CCC(C)S(=O)(=O)c1oc(-c2cccs2)nc1S(=O)(=O)c1ccccc1 (stereo not given),·,6.3µM*,1µM*,-38%[10.9 µM],?
Cc1ccc(NC(=O)C2CCN(c3nnc(C)c4c(C)n(-c5ccccc5)nc34)CC2)cc1Cl,·,10%,31%,2%[10.9 µM],?
COc1ccc(-n2ncc3c(NC(C)C)ncnc32)cc1,·,13µM*,13µM*,·,·
O=C(Nc1c(C(=O)N2CCN(c3ccccc3)CC2)oc2ccccc12)c1ccc(Br)o1,·,10%,-1%,-15%[10.9 µM],1%
Cc1ccccc1C(=O)Nc1ccc2c(c1)OCO2,16µM*,10µM*,13µM*,·,5%
COc1ccccc1C(=O)Nc1ccc2c(c1)OCCO2,16µM*,16µM*,16µM*,·,7%
O=S(=O)(/N=C(/Nc1cc(N2CCOCC2)ncn1)c1ccc(F)cc1)c1ccccc1,0%,9%,2%,-8%,-8%
O=C(Nc1ccc(Cl)cc1)N1CCC(c2ccccc2)C1 (stereo not given),·,?,13µM*,-18%[10.9 µM],?
Cc1cccc(OCCCCn2c(C3CC(=O)N(c4ccccc4Cl)C3)nc3ccccc32)c1 (stereo not given),·,?,16µM*,-3%[10.9 µM],-2%
COc1ccc(-n2c(C)cc(/C=N/Nc3nnc(C)n3N)c2C)cc1,·,?,10µM*,·,·
CC(C)c1nnc(NC(=O)c2nc(S(=O)(=O)Cc3ccccc3)ncc2Cl)s1,·,20µM*,6.3µM*,-31%[10.9 µM],-2%
SMILES,FLuc inh,p53ts 32C kill,p53ts 39C tox,Peg3 imprint,IkB signaling
COc1ccc(NC(=O)Nc2cc(C(=O)NCc3ccc(C)cc3)ccc2N2CCCC2)cc1,·,0%,-6%,-10%[10.9 µM],0%
Cc1ccc(CS(=O)(=O)c2ncc(Cl)c(C(=O)Nc3nc4ccc(F)cc4s3)n2)cc1,·,13µM*,16µM*,-25%[10.9 µM],?
CCCC(=O)Nc1cccc(NC(=O)c2ccc3c(c2)OCO3)c1,-28%,-14%,-17%,-61%,?
O=C(/C=C\Nc1ccc2c(c1)OCO2)c1ccccn1,0.63µM*,1.6µM*,2.5µM*,-86%,?
O=C(Cc1cccs1)N1CCN(c2ccccn2)CC1,5%,6%,3%,-8%,-2%
Cc1occc1-c1nc(-c2ccncc2)no1,-3%,-7%,-2%,-63%,1%
Cc1cccc2sc(N(Cc3cccnc3)C(=O)c3cccs3)nc12,·,-7%,10%,-8%[10.9 µM],?
COc1ccccc1NC=C1C(=O)OC(C)(C)OC1=O,16µM*,-18%,10%,-8%,-5%
CCOc1ccc(C(=O)N2CCCC2)cc1,·,-23%,10%,·,·
Cc1ccnc(NC(c2ccccc2F)c2ccc3cccnc3c2O)c1 (stereo not given),·,-12%,?,-10%[10.9 µM],?
CCCCN(C)CCCNC(=O)C1CCN(S(=O)(=O)CC)CC1,·,-2%,-17%,-12%[10.9 µM],1%
COC(=O)c1[nH]c2c(c1C)C(=O)CCC2,-1%,-6%,-2%,-2%,-1%
CCOc1ccc(CNC(=O)CCCn2c(=O)c3cccn3c3ccc(F)cc32)cc1,·,-1%,21%,-10%[10.9 µM],?
Cc1ccccc1CS(=O)(=O)c1ncc(Cl)c(C(=O)Nc2nnc(C(C)C)s2)n1,·,16µM*,7.9µM*,-17%[10.9 µM],?
CCc1ccc(OCC(=O)Nc2ncn[nH]2)c(Br)c1,·,1.6µM*,1.6µM*,-22%[10.9 µM],-5%
Cc1ccc(C(CC(=O)NCC2(c3ccccc3)CCCC2)c2ccccc2)c(O)c1 (stereo not given),·,-27%,16µM*,-5%[10.9 µM],?
CC(C)(C)c1cc(Br)ccc1OCC(=O)Nc1ncn[nH]1,0%,12%,3%,-12%,4%
CCN(CC)c1ccc(NC(=O)c2cccn2-c2nnc(N3CCCCC3)s2)c(C)c1,·,23%,23%,-17%[10.9 µM],?
COc1ccc(NC(=O)c2cc(S(=O)(=O)N3CCCC(C)C3)cn2C)c(OC)c1 (stereo not given),·,13%,4%,-8%[10.9 µM],-1%
CCC(C)NC(=O)Cn1c(=O)n(Cc2ccc(C(=O)NCc3ccc(C)cc3)cc2)c(=O)c2ccccc21 (stereo not given),·,?,20µM*,12%[10.9 µM],1%
COc1ccccc1Nc1nn2c(=O)c3ccc(C(=O)NC(C)c4ccccc4)cc3nc2s1 (stereo not given),·,3%,12%,-5%[10.9 µM],-2%
CSCc1nnc(NC(=O)c2ccc(S(=O)(=O)N(CC(C)C)CC(C)C)cc2)o1,1%,-4%,13µM*,-24%,0%
NC(=O)c1ccsc1NC(=O)COc1ccccc1,20µM*,?,?,-88%,?
Cc1ccc(NC(=O)c2ccc(Cl)cc2Cl)c(C(=O)c2ccccc2)c1,·,8%,3%,-8%[10.9 µM],?
COc1ccc(-c2cc(C(=O)Nc3ccc4c(c3)OCO4)no2)cc1,·,4%,-19%,-12%[10.9 µM],0%
CC(C)COc1ccc(C(=O)Nc2nnc(S(=O)(=O)N(C)Cc3ccco3)s2)cc1,·,?,10µM*,-74%[10.9 µM],?
COc1ccc(-c2nnc(NC(=O)c3ccc(S(=O)(=O)N4CCc5ccccc5C4)cc3)o2)cc1,-2%,-18%,?,-7%,?
Cc1ccc(Cn2c(C(=O)O)c(CNCc3ccc(OC(C)C)cc3)c3ccc(C)cc32)cc1,·,-7%,16µM*,-14%[10.9 µM],?
